Sampled rows, rich in hits. Any-hit rate of the full collection: about 3.9%.
Wnt act: Wnt/beta-catenin pathway activators, primary screen, cell-based, plate reader, single point. AID 743398, 2014. activation, % at 9.35 µM. Wnt/beta-catenin reporter cell assay, activator. 300,000 compounds, 1.2% hits; in the data active means activation above about 30%, passing the limit was not always enough; inconclusive means no clear call, values can overlap the other calls;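 further: 0% = neutral control wells and 100% = positive control wells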
HSF1 activator: HSF-1 activators, primary screen, NIH3T3-HGL cells, MG132 stress, luminescence, single point; NIH3T3-HGL HSF-1 luciferase reporter, 8 h; 100% = twice DMSO control signal; activation, % at 9 µM; 300,000 compounds, 1.7% hits; AID 504408, 2011;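 active means mean replicate activation of at least 50% with a set share of replicates each reaching 50%; inconclusive means only one of those two conditions met; inactive means mean below 50% and too few replicates reaching it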;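 further: 0% = median of the neutral control wells and 100% = twice that signal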
esBAF inh: Bmi1 luciferase reporter increase in mESCs, primary screen, esBAF inhibitor project, mouse ES cells, Bmi1 luciferase knock-in, single point; reporter increase, % at 12.5 µM; AID 602393, 2012; 24 h; 100% = twice the neutral-well signal; 350,000 compounds, 2% hits; in the data active means activation above about 40%; inconclusive means no clear call, values can overlap the other calls;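 further: 0% = median of the plate's neutral control wells and 100% = double that signal; a rise in the Bmi1 reporter signal indicates esBAF inhibition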
MITF TRPM1 HTS: activators of MITF-driven TRPM1 promoter reporter, primary screen, cell-based, SK-MEL-5, luciferase, single point. SK-MEL-5 TRPM1-promoter luciferase, 24 h; % of positive control, neutral wells = 0. activation, % at 12.5 µM. 300,000 compounds, 0.75% hits. AID 588334, 2011;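 active means mean activation of at least 80% with every replicate also reaching 80%; inconclusive means mean reaches 80% but some replicate falls short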;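 further: 0% = neutral control wells and 100% = parthenolide positive control wells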
HSF1 inh: HSF1 inhibitors in luciferase reporter cells, primary screen, cell-based, NIH3T3, luminescence. NIH3T3-HGL HSE-luciferase, MG132-induced, luminescence 8 h; stronger effect = lower value. activity change, negative = inhibition, % at 7.5 µM (by protocol). 300,000 compounds, 0.77% hits;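 active means more than half of replicate wells show activity change below -50%, luminescence cut by over half; inconclusive means some wells, but at most half, below -50%; inactive means no replicate well below -50%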;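 further: luciferase reports HSF-1 transcriptional activity via heat shock element; 0% = median of DMSO wells and -100% = zero luminescence signal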
* hit, by the source's call.

`CCCC(=O)Nc1ccc(-c2nc3cc(C)ccc3o2)cc1` gave HSF1 activator 46.2, MITF TRPM1 HTS -1.6 and HSF1 inh 14.5.
`Cc1ccc2nc(NC(=O)c3ccc(OCC4CCCO4)cc3)sc2c1` (centres undefined) gave Wnt act -6.3, HSF1 activator 56.7*, MITF TRPM1 HTS -12.3 and HSF1 inh 11.1.
For COc1cccc(S(=O)(=O)N[C@@H]2CC[C@@H](CC(=O)NCc3ccc(F)cc3)O[C@@H]2CO)c1 the results were esBAF inh 2.7.
O=C(Nc1ccccc1N1CCCCC1)C1CCN(S(=O)(=O)c2ccccc2C(F)(F)F)CC1 was read as Wnt act -0.9, HSF1 activator -69.3, MITF TRPM1 HTS -6.2 and HSF1 inh -57.9*.
CC1c2ccsc2CCN1C(=O)NC(=O)c1ccc(Cl)cc1 (centres undefined) was read as Wnt act 0.2, HSF1 activator 71.5*, esBAF inh -0.2 and HSF1 inh 21.1.
`COc1ccc(N2CCN(C(=O)Cc3ccc(-n4c(=O)[nH]c5ccccc5c4=O)cc3)CC2)cc1` gave Wnt act -3.7, HSF1 activator -68.8, esBAF inh -6.5, MITF TRPM1 HTS -1.9 and HSF1 inh -57.6*.
For COc1cccc(NC(=O)Nc2ccc3c(c2)C(=O)N(C)[C@@H]2CC[C@H](CC(=O)O)O[C@@H]2CO3)c1 the results were esBAF inh -5.3.
Screening Cc1cc(NC(=O)c2ccc(NC(=O)c3cccs3)cc2)no1 returned Wnt act -2.7, HSF1 activator 10.2, esBAF inh 17.4, MITF TRPM1 HTS 10.5 and HSF1 inh 1.4.
For COc1ccc(CNC(=O)C[C@@H]2CC[C@H]3[C@@H](COc4ccc(NC(C)=O)cc4C(=O)N3C)O2)cc1 the results were esBAF inh 5.1.
Screening C/C(=N\NC(=O)c1cccs1)c1ccc2ccccc2c1 returned Wnt act 9.4, HSF1 activator 38.0, esBAF inh 52.3*, MITF TRPM1 HTS 65.7 and HSF1 inh 2.8.
Screening CC1(C)CC(=O)c2sc(NC(=O)C3COc4ccccc4O3)nc2C1 (centres undefined) returned Wnt act 6.1, HSF1 activator 22.2, esBAF inh 44.8*, MITF TRPM1 HTS 32.0 and HSF1 inh 18.6.
c1ccc(CCNc2ncnc3c2cnn3-c2ccccc2)cc1 was read as HSF1 activator 46.5, esBAF inh 72.3*, MITF TRPM1 HTS 66.7 and HSF1 inh 33.2.
`CNC(C)C#Cc1ccc2c(=O)c3cc(C)c(C)cc3oc2c1` (centres undefined) gave Wnt act 9.5, HSF1 activator 39.2, esBAF inh 69.3*, MITF TRPM1 HTS 26.0 and HSF1 inh 46.4.
CC1CCCN(c2nc3ccsc3c(=O)s2)C1 (centres undefined) was read as Wnt act 52.5*, HSF1 activator 26.8, MITF TRPM1 HTS 72.9 and HSF1 inh 21.7.
`CO[C@@H]1CN(C)C(=O)c2cc(NS(C)(=O)=O)ccc2OC[C@@H](C)N(CC2CC2)C[C@H]1C` gave esBAF inh -0.4.
Screening O=[N+]([O-])c1ccc(C(=S)N2CCCC2)cc1 returned Wnt act 36.7*, HSF1 activator -12.3, esBAF inh 4.1, MITF TRPM1 HTS -5.9 and HSF1 inh -2.3.
O=C(NC1CCCC1)c1cc(-c2cccc(Cl)c2)on1 was read as Wnt act 25.4, HSF1 activator 10.4, esBAF inh 78.1*, MITF TRPM1 HTS 127.1* and HSF1 inh 14.4.
Screening CNC[C@@H]1Oc2ccc(NC(=O)Cc3cn(C)c4ccccc34)cc2C(=O)N([C@H](C)CO)C[C@H]1C returned esBAF inh 0.5.
O=C(COc1ccccc1C(=O)c1cnn(-c2ccccc2)c1)Nc1ccc2ccccc2c1 was read as Wnt act 7.4, HSF1 activator 28.6, esBAF inh 82.3*, MITF TRPM1 HTS 113.6* and HSF1 inh 15.7.
`O=C(CSc1nnc(-c2ccc(O)cc2)o1)N1CCOCC1` gave HSF1 activator 22.1, esBAF inh 24.4 and HSF1 inh 4.0.
Screening COc1ccc(CNc2ccc(-c3ccc(OC)cc3)nn2)cc1 returned HSF1 activator 17.8, esBAF inh 44.7*, MITF TRPM1 HTS 43.8 and HSF1 inh 17.4.
For CCNC(=S)NNC(=O)c1csc2c1CCC(C)C2 (centres undefined) the results were HSF1 activator -2.6, esBAF inh 6.4, MITF TRPM1 HTS 12.5 and HSF1 inh -4.4.
Screening O=C(NCc1ccccc1)c1cc(=O)c2ccccc2o1 returned HSF1 activator 9.3, MITF TRPM1 HTS -3.0 and HSF1 inh 3.0.
CC(=O)N1CCC2(CC1)C/C(=N\NC(=S)Nc1ccccc1F)c1cc(O)ccc1O2 was read as Wnt act 3.0, HSF1 activator -58.3, MITF TRPM1 HTS 21.8 and HSF1 inh -52.4*.
For COc1ccc(-c2noc(CN(C)C3CCOCC3)n2)cc1 the results were Wnt act 0.3, HSF1 activator -12.3, MITF TRPM1 HTS 15.7 and HSF1 inh -5.4.
O=C(C[C@H]1CC[C@@H](NS(=O)(=O)c2ccc(F)cc2)[C@H](CO)O1)NCc1ccc(Cl)c(Cl)c1 was read as esBAF inh 4.0.
Cc1cccc(/C(N)=N/OC(=O)c2cccnc2)c1 was read as Wnt act 32.7*, HSF1 activator 38.1, MITF TRPM1 HTS 49.5 and HSF1 inh 13.7.
Cn1c(SCc2ccccc2F)nnc1-c1cnccn1 was read as Wnt act 12.0, HSF1 activator 24.4, esBAF inh 22.4, MITF TRPM1 HTS 52.7 and HSF1 inh 10.1.
`Cn1cc([N+](=O)[O-])c(C(=O)Nc2ccc(C(=O)N3CCCCC3)cc2)n1` gave Wnt act -1.1, HSF1 activator inconclusive, MITF TRPM1 HTS -8.1 and HSF1 inh 33.3.
Screening CCC(=O)N[C@@H]1C=C[C@@H](CC(=O)OC)O[C@H]1CO returned esBAF inh 2.3.
`Cc1sc2ncnc(SCC(=O)N3c4ccccc4Sc4ccc(Cl)cc43)c2c1C` gave Wnt act -1.5, HSF1 activator 5.1, MITF TRPM1 HTS -0.2 and HSF1 inh -7.7.
`CC1(O)C(c2ccccc2)=Nc2ccccc21` (centres undefined) gave Wnt act 61.4* and esBAF inh 34.0.
For COc1cc(SC)ccc1C(=O)Nc1cccc(C)n1 the results were Wnt act 19.4, HSF1 activator 34.2, esBAF inh 45.0*, MITF TRPM1 HTS 101.0* and HSF1 inh 22.9.
Screening O=S(=O)(c1ccccc1)N1C[C@@H]2[C@H](c3ccccc31)[C@@H](CO)N2Cc1ccc2c(c1)OCO2 returned esBAF inh -7.3.

Screening results deposited in PubChem by Broad Institute.
